Data on 29 compounds can be found in PubChem BioAssay AID1220 (Sanford-Burnham Center for Chemical Genomics, 2008).

Structures are written as SMILES. Screen size: about 190,000 compounds; about 1,300 (0.68%) were called active. Only a selection was taken, and actives are over-represented in it overall. Unmarked numbers belong to inactive results. Cut-off read from the data, not from the text of the source: active = inhibition above about 50%; inactive = the rest.

The target in this assay is Mannose-6-phosphate isomerase (Homo sapiens) (UniProt P34949). The experiment in a line: human PMI inhibitors, high substrate, primary screen, biochemical, fluorescence intensity, high mannose 6-phosphate (AID 1220). Conditions: recombinant PMI enzyme, coupled fluorescence intensity; at 20 µM; active compounds read high.
Sequence of Mannose-6-phosphate isomerase (Homo sapiens) (P34949 whole entry, looked up): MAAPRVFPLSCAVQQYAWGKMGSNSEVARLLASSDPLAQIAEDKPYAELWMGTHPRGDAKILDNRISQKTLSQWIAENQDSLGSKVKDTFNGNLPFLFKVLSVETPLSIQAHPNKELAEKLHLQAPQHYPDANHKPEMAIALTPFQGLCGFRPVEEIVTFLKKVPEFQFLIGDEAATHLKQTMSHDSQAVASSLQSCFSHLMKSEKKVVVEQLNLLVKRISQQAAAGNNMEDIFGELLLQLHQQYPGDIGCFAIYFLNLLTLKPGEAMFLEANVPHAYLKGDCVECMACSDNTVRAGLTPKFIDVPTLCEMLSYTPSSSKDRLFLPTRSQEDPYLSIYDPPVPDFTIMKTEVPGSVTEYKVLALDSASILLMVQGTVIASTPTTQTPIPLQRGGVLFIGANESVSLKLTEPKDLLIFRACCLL
`S=C(NCc1ccc2c(c1)OCO2)Nc1ccc2nsnc2c1`: the inhibition is 53.7% (active).

Turning to `CC(C)CN(C(=O)CN1CCN(c2ccc(O)cc2)CC1)c1c(N)n(CC(C)C)c(=O)[nH]c1=O`, the inhibition is 52.3% (active).

Take `COc1ccc(-c2nn(CCC#N)cc2/C=N/O)cc1OC`: the inhibition was 10.3%.

For the compound `CCn1c(=O)c(C(=O)NNS(=O)(=O)c2ccc(Cl)cc2)c(O)c2ccccc21`, the inhibition is -7.4%.

For the compound `CCOC(=O)c1c(C)oc2c(CC(=O)c3ccccc3)c(Cl)c(O)c(O)c12`, the inhibition is 8.9%.

Regarding `CCOC(=O)COc1ccc2ccccc2c1/C=C/[N+](=O)[O-]`, the inhibition was 54.6% (active).

`NC(=O)NNC1=Nc2cccc3cccc1c23`: the inhibition was 8.5%.

Regarding `CO[C@H]1C=CO[C@@]2(C)Oc3c(C)c(O)c4c(O)c(c5c(nc6cc(C)ccn65)c4c3C2=O)NC(=O)C(C)=CC=C[C@H](C)[C@H](O)[C@@H](C)[C@@H](O)[C@@H](C)[C@H](OC(C)=O)[C@@H]1C`, the inhibition is 32.2%.

Take `COc1ccc2nc(N3CCC(C)CC3)c(C#N)cc2c1`: the inhibition was -5.3%.

For `CC(=O)c1ccc(NC(=S)NCc2cccnc2)cc1`, the inhibition was -2.6%.

Regarding `COC(=O)c1cccc(NC(=S)N2CCCCC2)c1`, the inhibition is -3.2%.

In the case of `Nc1ccc(Br)cc1C(=O)O`, the inhibition was 1.2%.

Turning to `CCN(Cc1ccccc1)S(=O)(=O)c1cc(C(=O)c2c(N)n(C)c(=O)n(C)c2=O)ccc1OC`, the inhibition is 0.7%.

Consider `Cc1cc(C)n(CCCO)c(=O)c1C#N`, for which the inhibition is -3.9%.

Consider `CCCC(C(=O)NC1CCCC1)N(Cc1ccc2c(c1)OCO2)C(=O)c1snc(C(N)=O)c1N` (centres undefined), for which the inhibition was -8.2%.

Consider `COc1cc(NC(=O)COC(=O)C2CC2)c(C)cc1[N+](=O)[O-]`, for which the inhibition is -8%.

As to `Cc1ccc2c(c1)nnn2C1CCN(S(=O)(=O)c2ccc(C(=O)N3C(C)CCCC3C)cc2)CC1` (centres undefined), the inhibition was 53% (active).

With `Cc1cccc(OCC(=O)O/N=C(\N)Cc2cccs2)c1`, the inhibition is 0%.

As to `CO/N=C/CC(=O)c1cnc(-c2ccc(Cl)cc2)s1`, the inhibition is 53.8% (active).

With `CCc1ccc(OCC(=O)N(C)CCC#N)c(Br)c1`, the inhibition was 3.1%.

For `Cc1ccsc1/C=N/N=C1\C(=O)Nc2ccccc21`, the inhibition was 5.3%.

Turning to `O=c1c2c(nc3nc(NCc4cccc5ccccc45)[nH]n13)CCC2`, the inhibition is 55.7% (active).

Regarding `Cc1cc(N2CCN(c3ccc([N+](=O)[O-])c4cccnc34)CC2)c2ccccc2n1`, the inhibition is 46.7%.

With `Clc1ccccc1Cc1noc(CN2CCCCC2CCc2ccccn2)n1` (centres undefined), the inhibition is 16.4%.

As for `Cc1cc(C)n(-c2cc(N3CCOCC3)nc(-c3ccccc3)n2)n1`, the inhibition is 8.9%.

Turning to `CCCN(C(=O)CSc1nc2c(cnn2-c2ccccc2)c(=O)[nH]1)C1CCS(=O)(=O)C1` (centres undefined), the inhibition is -13.4%.

Turning to `CCOC(=O)c1c(C)oc2c1c(C(c1ccccc1)N1CCOCC1)c(O)c1ccccc12` (centres undefined), the inhibition was 30.5%.

As to `O=[N+]([O-])c1ccc2oc(C3CCCCC3)nc2c1`, the inhibition is 2.8%.

Regarding `Oc1c(C(Nc2nc3ccccc3s2)c2ccco2)ccc2cccnc12` (centres undefined), the inhibition is 34.8%.
